Where “and” joins values, the source holds several entries; their conditions need not be identical. Equal values may be shown once. Inconclusive results are not listed. Calls of active or inactive are those of the source. Unless noted, the call rests on the fitted dose curve; in most records, active means well fitted curve in the direction sought with a large enough effect; inconclusive means small, poorly fitted or top-dose-only effect, or another doubt; inactive means no such curve, though single readings can be large; an effect the other way counts as inactive or inconclusive.

The target in test [1] is Catechol O-methyltransferase (Homo sapiens) (UniProt P21964). Put plainly: Confirmatory Screen for Target Class Profiling of Small Molecule Inhibitors of Methyltransferases (AID 1745852; calls by dose curve; further: potency means the concentration at half of the fitted maximal effect; on activity change, negative = inhibition: on the % scale 0 is the no-effect control and ±100 the full control effect). Conditions: MTase-Glo luminescence, SAH detection, recombinant enzyme; measured here: COMT max response; stronger effect = lower value.
Chain of Catechol O-methyltransferase (Homo sapiens) (P21964 whole entry, looked up): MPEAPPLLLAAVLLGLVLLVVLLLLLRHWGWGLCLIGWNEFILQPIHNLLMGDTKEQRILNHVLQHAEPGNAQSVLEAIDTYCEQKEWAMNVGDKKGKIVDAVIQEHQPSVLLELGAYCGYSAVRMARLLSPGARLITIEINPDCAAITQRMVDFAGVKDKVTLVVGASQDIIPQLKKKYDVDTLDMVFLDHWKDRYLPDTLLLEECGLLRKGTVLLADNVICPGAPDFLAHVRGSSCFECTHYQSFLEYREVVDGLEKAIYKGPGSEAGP
Test [2] deals with Guanidinoacetate N-methyltransferase (Homo sapiens) (UniProt Q14353). Described as above. The note with it: MTase-Glo luminescence, SAH detection, recombinant enzyme; activity change, negative = inhibition: at 57.3 µM (top of the series).
Test [3] deals with Nicotinamide N-methyltransferase (Homo sapiens) (UniProt P40261). The description is as above. Conditions: MTase-Glo luminescence, SAH detection, recombinant enzyme; measured here: NNMT max response; stronger effect = lower value.
Chain of Nicotinamide N-methyltransferase (Homo sapiens) (P40261 whole entry, looked up): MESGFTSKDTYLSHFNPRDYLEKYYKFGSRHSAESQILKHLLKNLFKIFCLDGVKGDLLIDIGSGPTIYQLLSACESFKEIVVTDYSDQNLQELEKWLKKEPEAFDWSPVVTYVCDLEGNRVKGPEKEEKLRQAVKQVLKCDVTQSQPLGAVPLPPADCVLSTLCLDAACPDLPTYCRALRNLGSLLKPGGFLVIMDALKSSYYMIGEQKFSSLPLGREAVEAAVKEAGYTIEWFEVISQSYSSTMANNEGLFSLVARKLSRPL
For test [4], the target named is Phenylethanolamine N-methyltransferase (Homo sapiens) (UniProt P11086). Described as above. Conditions: MTase-Glo luminescence, SAH detection, recombinant enzyme; measured here: PNMT max response; stronger effect = lower value.
Chain of Phenylethanolamine N-methyltransferase (Homo sapiens) (P11086 whole entry, looked up): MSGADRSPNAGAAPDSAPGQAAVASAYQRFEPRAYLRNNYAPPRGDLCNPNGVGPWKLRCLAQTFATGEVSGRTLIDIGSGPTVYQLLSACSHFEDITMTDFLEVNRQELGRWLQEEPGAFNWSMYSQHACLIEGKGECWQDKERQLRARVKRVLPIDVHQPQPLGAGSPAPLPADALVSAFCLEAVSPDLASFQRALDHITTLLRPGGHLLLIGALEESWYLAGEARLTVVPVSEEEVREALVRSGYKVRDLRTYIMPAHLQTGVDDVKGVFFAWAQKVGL
The target of test [5] is Rap guanine nucleotide exchange factor 3 (Homo sapiens) (UniProt O95398). The experiment in a line: Confirmatory qHTS for antagonist of cAMP-regulated guanine nucleotide exchange factor 3 (EPAC1) (AID 1645880).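 Further: plate controls were DMSO only for no effect and full effect of the ATA control for full effect; nearly all actives have a fitted effect of over 55% in size.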 Conditions: EPAC1 Rap1B-BODIPY-GDP exchange, fluorescence; series mostly up to 115 µM. Put shortly: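 Released BODIPY-GDP fluoresces less than Rap1-bound BODIPY-GDP; the signal is followed at 480/540 nm at 5-min intervals over 30 min, after 5 min at room temperature. Reactions contain 100 nM EPAC1, 250 nM RAP1B-BODIPY-GDP and 50 uM GDP; results are normalized to ATA and DMSO.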
Chain of Rap guanine nucleotide exchange factor 3 (Homo sapiens) (O95398 whole entry, looked up): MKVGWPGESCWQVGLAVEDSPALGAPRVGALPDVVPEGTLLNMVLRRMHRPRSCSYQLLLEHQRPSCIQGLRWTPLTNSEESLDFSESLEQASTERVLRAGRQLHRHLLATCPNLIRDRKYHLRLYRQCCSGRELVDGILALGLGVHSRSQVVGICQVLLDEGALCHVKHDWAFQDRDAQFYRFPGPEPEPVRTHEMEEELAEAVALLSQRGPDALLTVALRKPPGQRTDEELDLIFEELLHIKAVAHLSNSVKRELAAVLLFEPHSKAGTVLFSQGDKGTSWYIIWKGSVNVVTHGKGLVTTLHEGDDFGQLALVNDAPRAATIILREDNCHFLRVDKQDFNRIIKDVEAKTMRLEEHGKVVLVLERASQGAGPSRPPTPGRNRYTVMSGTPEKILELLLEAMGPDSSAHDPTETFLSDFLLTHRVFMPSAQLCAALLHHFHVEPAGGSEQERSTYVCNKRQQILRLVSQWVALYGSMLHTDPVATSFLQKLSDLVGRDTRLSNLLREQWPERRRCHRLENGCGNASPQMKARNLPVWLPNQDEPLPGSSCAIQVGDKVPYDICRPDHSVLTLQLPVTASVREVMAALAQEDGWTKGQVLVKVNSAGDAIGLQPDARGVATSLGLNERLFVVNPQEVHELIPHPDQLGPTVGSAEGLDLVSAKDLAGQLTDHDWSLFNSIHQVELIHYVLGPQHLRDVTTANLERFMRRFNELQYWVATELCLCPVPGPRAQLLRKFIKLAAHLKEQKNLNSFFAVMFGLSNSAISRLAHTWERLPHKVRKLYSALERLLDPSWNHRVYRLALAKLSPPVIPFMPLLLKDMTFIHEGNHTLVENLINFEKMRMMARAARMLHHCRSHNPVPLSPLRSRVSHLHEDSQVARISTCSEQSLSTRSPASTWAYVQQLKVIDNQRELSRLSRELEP
For orientation: qHTS replaces the single test concentration by a dilution series.

Test [6] has the same target. The experiment in a line: Confirmatory qHTS for agonist of cAMP-regulated guanine nucleotide exchange factor 3 (EPAC1) (AID 1645881). Further: nearly all actives have a fitted effect of over 75% in size. Further: potency means the concentration at half of the fitted maximal effect. Conditions: EPAC1 Rap1B BODIPY-GDP exchange fluorescence; series mostly up to 154 µM.
The target of test [7] is Rap guanine nucleotide exchange factor 4 (Homo sapiens) (UniProt Q8WZA2). Put plainly: Confirmatory qHTS for agonist of cAMP-regulated guanine nucleotide exchange factor 4 (EPAC2) (AID 1645884).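 Further: nucleotide exchange releases bodipy-GDP from Rap1 and this lowers its fluorescence; nearly all actives have a fitted effect of over 65% in size.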 Further: potency means the concentration at half of the fitted maximal effect. The note with it: EPAC2 GEF activity, Rap1B-BODIPY-GDP fluorescence; series mostly up to 154 µM.
Chain of Rap guanine nucleotide exchange factor 4 (Homo sapiens) (Q8WZA2 whole entry, looked up): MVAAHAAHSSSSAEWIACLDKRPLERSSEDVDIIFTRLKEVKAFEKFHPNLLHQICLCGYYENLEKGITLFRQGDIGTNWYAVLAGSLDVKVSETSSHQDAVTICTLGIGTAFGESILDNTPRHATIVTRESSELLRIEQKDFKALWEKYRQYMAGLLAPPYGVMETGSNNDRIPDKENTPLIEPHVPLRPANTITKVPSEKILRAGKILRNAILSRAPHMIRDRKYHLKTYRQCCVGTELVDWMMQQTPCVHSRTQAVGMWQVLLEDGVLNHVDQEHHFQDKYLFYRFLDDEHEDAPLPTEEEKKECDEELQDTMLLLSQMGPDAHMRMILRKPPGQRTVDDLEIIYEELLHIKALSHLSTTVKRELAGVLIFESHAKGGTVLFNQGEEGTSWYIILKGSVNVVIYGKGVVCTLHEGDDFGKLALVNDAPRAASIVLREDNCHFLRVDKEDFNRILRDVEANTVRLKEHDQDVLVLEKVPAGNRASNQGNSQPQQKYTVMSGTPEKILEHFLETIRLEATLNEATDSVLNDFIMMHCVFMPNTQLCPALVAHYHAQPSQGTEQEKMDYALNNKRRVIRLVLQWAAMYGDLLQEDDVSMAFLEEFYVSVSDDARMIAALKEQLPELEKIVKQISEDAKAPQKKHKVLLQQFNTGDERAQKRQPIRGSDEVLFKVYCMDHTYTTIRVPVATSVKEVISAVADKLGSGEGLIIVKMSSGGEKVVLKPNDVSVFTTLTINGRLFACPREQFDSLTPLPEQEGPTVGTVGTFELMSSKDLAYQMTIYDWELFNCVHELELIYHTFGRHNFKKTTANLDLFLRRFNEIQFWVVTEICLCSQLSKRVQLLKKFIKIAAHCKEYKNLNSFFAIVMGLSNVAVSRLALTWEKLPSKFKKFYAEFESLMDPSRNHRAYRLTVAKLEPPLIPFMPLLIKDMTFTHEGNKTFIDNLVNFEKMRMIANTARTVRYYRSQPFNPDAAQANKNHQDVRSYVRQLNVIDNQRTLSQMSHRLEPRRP
Test [8] has the same target. Put plainly: Confirmatory qHTS for antagonist of cAMP-regulated guanine nucleotide exchange factor 4 (EPAC2) (AID 1645885). Further: nearly all actives have a fitted effect of over 25% in size. Further: potency means the concentration at half of the fitted maximal effect. On activity change, negative = inhibition: on the % scale 0 is the no-effect control and ±100 the full control effect. Conditions: EPAC2 Rap1B-BODIPY-GDP exchange fluorescence, biochemical; series mostly up to 114 µM.
Test [9] deals with Rap guanine nucleotide exchange factor 3 (Homo sapiens) (UniProt O95398). The experiment in a line: Counterscreen qHTS for antagonist of cAMP-regulated guanine nucleotide exchange factor 3 (EPAC1) (AID 1645888). Further: % of control where 0% means no effect. The note with it: Rap1B-BODIPY-GDP nucleotide exchange, fluorescence; series mostly up to 154 µM. A digest of the protocol:
(§1)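 Rap1B–BODIPY-GDP (250 nM) with 50 uM GDP; compounds pin-transferred to 9.74 nM–152 uM final (activator) or from 7.32 nM upwards (inhibitor). Fluorescence Ex/Em 480/540 nm read at 5 and 30 min, then after adding cAMP or buffer, at room temperature.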
(A counterscreen serves to expose hits that act by an unwanted route or on another target.)

The target is the same in test [10]. The experiment in a line: Counterscreen qHTS for agonist of cAMP-regulated guanine nucleotide exchange factor 3 (EPAC1) (AID 1645889). Further: nearly all actives have a fitted effect of over 40% in size. Further: potency means the concentration at half of the fitted maximal effect. The note with it: EPAC1 Rap1B-BODIPY-GDP exchange, fluorescence; series mostly up to 154 µM. Put shortly: as §1

With `Cn1ccc2cc3c(cc21)CCN3C(=O)Nc1cccnc1`, the activity in test [1] is -1.14%; in test [3], -11.7%; in test [4], 1.53%. The activity change, negative = inhibition in [2] was -1.78%.
On to `Clc1ccccc1C(c1ccccc1)(c1ccccc1)n1ccnc1`, for which the outcome in test [5] was “inactive”. Further, the Potency entry in test [6] and in test [7] was “inactive” in each case. In addition, the Potency in [8] was 9.87 µM (active) and 5.3 µM (active). The activity change, negative = inhibition in test [9] is 6.78% [at 30.8 µM] (inactive).
In the case of `OCCN(CCO)c1nc(N2CCCCC2)c2nc(N(CCO)CCO)nc(N3CCCCC3)c2n1`, the outcome in [5] and in [9] was “inactive” in each case. Besides, the Potency was 79.3 µM (active) and 70.6 µM (active) and 63 µM (active) in test [6]; 79.3 µM (active) and 70.6 µM (active) and 112 µM (active) in test [7]. In test [8], the Potency result was “inactive”.
As to `Cc1ccc(C(=O)Nc2ccc(S(=O)(=O)O)c3cc(S(=O)(=O)O)cc(S(=O)(=O)O)c23)cc1NC(=O)c1cccc(NC(=O)Nc2cccc(C(=O)Nc3cc(C(=O)Nc4ccc(S(=O)(=O)O)c5cc(S(=O)(=O)O)cc(S(=O)(=O)O)c45)ccc3C)c2)c1`, the activity in test [1] was 5.77%; in test [3], -4.38%; in [4], 6.94%. Moreover, in [2], the activity change, negative = inhibition was found to be 2.65%.
With `O=c1c(O)c(-c2ccc(O)c(O)c2)oc2cc(O)cc(O)c12`, the Potency result in [6], in test [7] and in test [10] was “inactive” in each case. Also, in test [8], the Potency is 75.7 µM (active). Further, the outcome in test [9] is “inactive”.
For the molecule `OCCN1CCN(CCCN2c3ccccc3Sc3ccc(C(F)(F)F)cc32)CC1`, the Potency entry in test [6] and in test [7] was “inactive” in each case. Besides, the Potency is 44.1 µM (active) in [8] and 30.6 nM (active) in test [2]. Moreover, the activity was -1.96% in test [1], -64.7% in test [3] and -1.22% in [4].
In the case of `CN(C)C(=O)C(CCN1CCC(O)(c2ccc(Cl)cc2)CC1)(c1ccccc1)c1ccccc1`, the activity in [1] is -5.52%; in test [3], -39.1%; in [4] it was -5.06%. The activity change, negative = inhibition in [2] amounted to 6.23%.
For the molecule `CN1CCN(CCCN2c3ccccc3Sc3ccc(Cl)cc32)CC1`, the Potency entry in test [6] was “inactive”. In test [8], the Potency is 35 µM (active).
In the case of `COC(=O)Nc1nc2ccc(C(=O)c3cccs3)cc2[nH]1`, in [5], the outcome was “inactive”. Also, the Potency entry in test [6], in test [7] and in test [8] was “inactive” throughout.
On to `CCOC(=O)Nc1ccc(NCc2ccc(F)cc2)nc1N`, for which the outcome in test [5] and in [9] was “inactive” in each case. In addition, the Potency entry in test [6], in test [7] and in test [8] was “inactive” in each case. The Potency in [10] was 4.47 µM (active).
In the case of `NCCS(=O)(=O)O`, the outcome in test [5] is “inactive”. In addition, the Potency entry in test [6], in [7] and in test [8] was “inactive” throughout.
For `CN(C)CCC=C1c2ccccc2C=Cc2ccccc21`, the activity in [1] was 7.28%; in [3] it was -9.28%; in test [4], 7.91%. In addition, the Potency in test [2] is 3.9 nM (active).
`CC[C@@]1(O)C(=O)OCc2c1cc1n(c2=O)Cc2cc3c(CN(C)C)c(O)ccc3nc2-1`: in test [5], the outcome is “inactive”. The Potency result in test [7] and in [8] was “inactive” each time.

For the origin of these results see PubChem BioAssay (NCATS).
